# IL-1B inflam inh = inflammasome signaling inhibition, IL-1 beta readout; activity change, % at 57.5 µM; THP-1 LPS/ATP IL-1B secretion, AlphaLISA, 16 h; active compounds read low; actives 4.7% (n = 360,000); in the data active = activity change below about -50%; inconclusive = mostly about -30% to -49%
#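 Secreted IL-1B measured by AlphaLISA bead assay after 16 h compound exposure of THP-1 cells; compounds (final up to 57.5 uM) added 1 h before LPS (250 ng/mL) and ATP (1.25 mM) stimulation; lower signal means less secretion.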
# DT40 TDP1 no CPT = qHTS for Inhibitors of human tyrosyl-DNA phosphodiesterase 1 (TDP1): qHTS in cells in absence of CPT | AID 686978, 2013 | Potency, µM (series often up to 46.2 µM), inactives show at the top dose activity change, negative = growth inhibition, usual class: inhibitors | actives 15% (n = 420,000) | DT40 Tdp1-/- hTDP1 cells, no CPT, ATP luminescence, 48 h; note: potency is the fitted concentration of half-maximal effect; nearly all actives have a fitted effect of over 55% in size
#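 Growth of hTDP1-complemented DT40 Tdp1-knockout cells is measured by ATP luminescence after at least 48 hr compound exposure at 37 °C, with DMSO substituting for the 20 nM CPT used in the parallel screen.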
# DT40 TDP1 CPT = DT40-hTDP1 cell growth loss with CPT; chicken DT40 Tdp1-/-;hTDP1 cells + 20 nM CPT, ATP luminescence, 48 h; Potency, µM (highest dose often 46.2 µM), inactives show at the highest dose activity change, negative = growth inhibition, usual class: inhibitors; actives 12% (n = 420,000); note: potency is the fitted concentration of half-maximal effect; nearly all actives have a fitted effect of over 55% in size
#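 Chicken DT40 Tdp1-/- cells stably complemented with human TDP1 were seeded at 400 cells/well in medium containing 20 nM camptothecin, exposed to pin-transferred compounds, and grown at 37 °C for at least 48 hr. Viability was read as ATP luminescence.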
# ALOX12 inh = inhibitors of human 12S-lipoxygenase ALOX12; purified 12hLO, xylenol orange hydroperoxide absorbance; P18054; AID 1671190; actives 1.1% (n = 580,000); Potency, µM (highest dose often 108 µM), for the others: at the top dose activity change, negative = inhibition, most hits filed as inhibitors; note: potency is the fitted concentration of half-maximal effect
# Target sequence (P18054 whole entry, looked up): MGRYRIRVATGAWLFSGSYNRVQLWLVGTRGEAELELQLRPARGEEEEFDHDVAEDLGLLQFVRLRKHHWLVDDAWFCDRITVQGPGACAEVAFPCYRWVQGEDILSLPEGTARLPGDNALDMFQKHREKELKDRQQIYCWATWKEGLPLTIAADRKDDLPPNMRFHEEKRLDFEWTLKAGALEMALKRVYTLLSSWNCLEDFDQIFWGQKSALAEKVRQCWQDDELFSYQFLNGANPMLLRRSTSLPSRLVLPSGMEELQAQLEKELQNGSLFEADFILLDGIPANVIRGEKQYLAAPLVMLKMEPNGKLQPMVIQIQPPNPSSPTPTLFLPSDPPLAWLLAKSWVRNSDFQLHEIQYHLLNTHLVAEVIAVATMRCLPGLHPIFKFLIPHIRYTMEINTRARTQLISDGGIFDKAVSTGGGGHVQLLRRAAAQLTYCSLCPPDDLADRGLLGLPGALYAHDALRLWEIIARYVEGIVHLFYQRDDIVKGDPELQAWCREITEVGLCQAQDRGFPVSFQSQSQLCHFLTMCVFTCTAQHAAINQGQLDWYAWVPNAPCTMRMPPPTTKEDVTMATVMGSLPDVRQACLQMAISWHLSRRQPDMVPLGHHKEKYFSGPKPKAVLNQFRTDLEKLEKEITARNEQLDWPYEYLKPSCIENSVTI
#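 Purified human 12hLO at 150 nM in 25 mM Hepes, 0.01% Triton X-100, pH 7.0, preincubated 15 min at room temperature with compound. Reaction started with 40 uM arachidonic acid, 30 min at room temperature. Hydroperoxide measured by Fe-xylenol orange, 573/405 nm absorbance ratio.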
# HT1080-NT tox = kills 2HG-producing HT-1080-NT fibrosarcoma cells. actives 1.6% (n = 360,000). HT-1080-NT fibrosarcoma viability, CellTiter-Glo ATP luminescence, 48 h. Potency, µM (highest dose often 46.1 µM), for inactives: top-dose activity, negative = less viability, usual class: cytotoxic. AID 686970;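 note: NT is the 2HG producing partner of a matched IDH1 knockdown line; potency is the fitted concentration of half-maximal effect; 0% = DMSO-treated cells and -100% = media-only wells without cells; nearly all actives have a fitted effect of over 55% in size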
#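 Viability by CellTiter-Glo luminescence after 48 h compound exposure at 37C of HT-1080-NT cells (750/well, RPMI, 5% FBS). % activity scaled between DMSO wells and medium-only wells, then curve-fitted and categorized by curve class.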
# HT1080 IDH1KD tx = toxicity to HT-1080 IDH1 knockdown cells (counter line); HT-1080 IDH1 knockdown viability, ATP luminescence, 48 h; Potency, µM (titrated, usually from 46.1 µM), for inactives: top-dose activity, negative = toxicity, usual class: cytotoxic; actives 2% (n = 360,000); AID 686971;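 note: potency is the fitted concentration of half-maximal effect; 0% = DMSO wells and -100% = cell-free medium wells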
#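 % activity derives from luminescence (CellTiter-Glo), normalised to DMSO and no-cell wells. HT-1080-IDH1KD cells, 750/well, had 48 h compound exposure at 37 °C.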
# * = called active by the depositor; ? = inconclusive; · = not tested or not shown; [ ] = dose if it differs, or a comment. The entries come from a sample that favours hits as a whole. Unless noted, calls come from the whole dose curve; as a rule, active = well fitted curve in the direction sought with a large enough effect; inconclusive = small, poorly fitted or top-dose-only effect, or another doubt; inactive = no such curve, though single readings can be large; an effect the other way counts as inactive or inconclusive. Unless noted, % is set by controls: 0 for no effect and ±100 for the full control effect.
SMILES,IL-1B inflam inh,DT40 TDP1 no CPT,DT40 TDP1 CPT,ALOX12 inh,HT1080-NT tox,HT1080 IDH1KD tx
COc1ccc(F)cc1-c1cc(NC=O)c2ncc(-c3cc(OC)c(OC)c(OC)c3)n2c1,121,3.3µM*,2.3µM*,-1%,?,?
CN1CCN(c2ccc(C(=O)c3ccccc3)cc2[N+](=O)[O-])CC1,-53*,?,0%,-19%,-1%,24%
COc1ccc(NC(=O)N2C[C@@H](F)C[C@H]2C(=O)N2CCCCC2)cc1,·,·,·,12%,·,·
CCc1cccc(C)c1NC(=O)CCCSc1nc2ccccc2s1,10,16µM*,18µM*,-13%,-12%,-12%
CC(C)CNC(=O)c1cccc2c(-c3cccc(C(N)=O)c3)coc12,-19,?,23µM*,-13%,-3%,-26%
O=C1c2ccccc2[C@@H]2C[C@@H](O)[C@H](Nc3cccc(C(F)(F)F)c3)CCN12,?,?,23µM*,-5%,-2%,-2%
CCn1c(SCC(=O)OC(C)C)nnc1-c1ccccc1,-64*,-4%,4%,?,-5%,7%
COc1ccc(N(CC(=O)N2CCN(Cc3ccccc3)CC2)S(C)(=O)=O)c(OC)c1,0,13µM*,?,-52%,10%,12%
COc1ccccc1N(C(=O)c1ccncc1)c1nc(-c2ccc([N+](=O)[O-])cc2)cs1,0,16µM*,16µM*,-4%,-6%,-19%
O=C(Cn1ccc2ccccc2c1=O)N1CCN(c2cccc(Cl)c2)CC1,-2,?,-13%,-3%,1%,1%
COc1ccc(C2CC(c3ccccc3Cl)Nc3ncnn32)cc1OC (configuration not stated),-3,?,-28%,0%,-1%,9%
Cc1cc(C)n(CCNC(=O)[C@@H](Cc2ccccc2)NC(=O)[C@H]2O[C@@H](n3ccc(=O)[nH]c3=O)[C@H](O)[C@@H]2O)n1,·,·,·,-4%,·,·
O=C(CSc1nc2c([nH]c3ccccc32)c(=O)n1-c1ccc(Cl)cc1)N1CCCC1,·,-1%,-6%,0%,·,·
CC(=O)c1sc(Nc2ccccc2)nc1C,29,-15%,-20%,-1%,6%,7%
CCOc1ccc(OCC)c(NC(=O)c2cc(S(=O)(=O)N3CCCC3)cn2C)c1,·,?,-22%,-10%,·,·
CCn1c(SCC(=O)Nc2oc(-c3ccccc3)c(-c3ccccc3)c2C#N)nnc1-c1ccncc1,4,?,13µM*,10%,-1%,0%
O=C(CSc1nnc(-c2ccncc2)n1-c1ccccc1)N1CCN(c2ccc(Cl)cc2)CC1,14,18µM*,?,?,10%,5%
C=C(C)C1Cc2nc(N)nc(C)c2C1 (configuration not stated),25,-14%,-14%,-1%,3%,5%
CCOc1ccc(-n2c(CC)nc3c(cnn3-c3ccc(Cl)cc3)c2=O)cc1,·,15µM*,16µM*,-10%,·,·
COCCCn1c(SCC(=O)Nc2ccc3c(c2)OCCO3)nnc1-c1ccoc1C,-6,-1%,-5%,-19%,15%,11%
O=C(Cn1nc2c(cc1=O)CCCC2)Nc1ccccc1C(F)(F)F,·,-7%,1%,-1%,·,·
Cc1cc(Oc2nc3ccccn3c(=O)c2/C=C(\C#N)C(=O)NC2CCS(=O)(=O)C2)ccc1Cl (configuration not stated),-11,16µM*,-25%,?,?,?
CC(=O)NNC(=S)Nc1cccc(C(F)(F)F)c1,·,·,·,-2%,·,·
CCCN(Cc1cc(=O)[nH]c2c(C)cc(C)cc12)C(=O)Nc1ccccc1OC,·,·,·,5%,·,·
COc1ccc(-c2cccc3c2C2CC3CCN2C(=O)OCc2ccccc2)cc1 (configuration not stated),-20,?,?,0%,-5%,1%
O=C(NNC(=O)C1COc2ccccc2O1)c1ccccc1O (configuration not stated),5,16µM*,?,6%,0%,0%

# Screens: PubChem, National Center for Advancing Translational Sciences (NCATS)
